# Reference: the supplement of paper PMC8728848
# Only a selection was taken, and the strongest signals are over-represented in it overall.
# B1: Gal 1 (Canis lupus) (protein)
# chain: MACGLVASNLSLKPGQCLRVQCEVVPEAKSFVLNLGKDGDNLCLHFNPRFEAHGDVNTIVCNSKDGGAWGEELRESAFPFQPGTVTEVCISFDQADLTIKLPDGYTFKFPNRLNLEAISYLAADGDMKIKCLAFD
# B2: Thrombomodulin Extracellular (Mus musculus), P15306 (protein)
# chain: MLGIFFLGVLAPASLGLSALAKLQPTGSQCVEHECFALFQGPATFLDASQACQRLQGHLMTVRSSVAADVISLLLSQSSMDLGPWIGLQLPQGCDDPVHLGPLRGFQWVTGDNHTSYSRWARPNDQTAPLCGPLCVTVSTATEAAPGEPAWEEKPCETETQGFLCEFYFTASCRPLTVNTRDPEAAHISSTYNTPFGVSGADFQTLPVGSSAAVEPLGLELVCRAPPGTSEGHWAWEATGAWNCSVENGGCEYLCNRSTNEPRCLCPRDMDLQADGRSCARPVVQSCNELCEHFCVSNAEVPGSYSCMCETGYQLAADGHRCEDVDDCKQGPNPCPQLCVNTKGGFECFCYDGYELVDGECVELLDPCFGSNCEFQCQPVSPTDYRCICAPGFAPKPDEPHKCEMFCNETSCPADCDPNSPTVCECPEGFILDEGSVCTDIDECSQGECFTSECRNFPGSYECICGPDTALAGQISKDCDPIPVREDTKEEEGSGEPPVSPTPGSPTGPPSARPVHSGVLIGISIASLSLVVALLALLCHLRKKQGAARAELEYKCASSAKEVVLQHVRTDRTLQKF
# Experiments:
# Assay in all cases: glycan array binding signal (z-score within array); higher = stronger binding
# Conditions in all cases: glycan notation: IUPAC condensed, linker removed
# [1] = molecular target: Neu5Ac(a2-6)Gal(b1-4)GlcNAc(b1-3)Gal(b1-3)GlcNAc
# How it was run: (§1)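 Arrays were curated from the Consortium for Functional Glycomics database, 3228 in total, and kept only where the protein sequence was available. Binding is expressed as a within-array Z-score. This score was averaged across arrays of the same protein sequence at different concentrations or buffers and across linkers, and negative values can be read as non-binding.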
# [2] = molecular target: Neu5Ac(a2-6)Gal(b1-4)GlcNAc6S
# How it was run: as §1
# [3] = molecular target: Neu5Ac(a2-8)Neu5Ac(a2-8)Neu5Ac
# How it was run: as §1
# [4] = molecular target: Neu5Ac9Ac(a2-6)Gal(b1-4)GlcNAc
# How it was run: as §1
# [5] = molecular target: Fuc(a1-2)Gal(b1-3)GalNAc
# How it was run: as §1
# [6] = molecular target: Fuc(a1-2)Gal(b1-3)GalNAc(b1-4)[Neu5Ac(a2-3)]Gal(b1-4)Glc
# How it was run: as §1
# [7] = molecular target: Fuc(a1-2)Gal(b1-3)GlcNAc(b1-2)Man(a1-3)[Fuc(a1-2)Gal(b1-3)GlcNAc(b1-2)Man(a1-6)]Man(b1-4)GlcNAc(b1-4)GlcNAc
# How it was run: as §1
# [8] = molecular target: Fuc(a1-2)Gal(b1-4)GlcNAc(b1-3)Gal(b1-4)GlcNAc
# How it was run: as §1
# [9] = molecular target: Fuc(a1-2)Gal(b1-4)[Fuc(a1-3)]GlcNAc
# How it was run: as §1
# [10] = molecular target: Fuc(a1-2)Gal(b1-4)[Fuc(a1-3)]GlcNAc(b1-3)Gal(b1-4)[Fuc(a1-3)]GlcNAc
# How it was run: as §1
# [11] = molecular target: Fuc(a1-2)[Gal(a1-3)]Gal(b1-3)GalNAc(b1-3)Gal(a1-4)Gal(b1-4)Glc
# How it was run: as §1
# [12] = molecular target: Fuc(a1-2)[Gal(a1-3)]Gal(b1-3)GlcNAc(b1-3)GalNAc
# How it was run: as §1
# [13] = molecular target: Fuc(a1-2)[Gal(a1-3)]Gal(b1-4)[Fuc(a1-3)]Glc
# How it was run: as §1
# [14] = molecular target: Fuc(a1-2)[GalNAc(a1-3)]Gal
# How it was run: as §1
# [15] = molecular target: Fuc(a1-2)[GalNAc(a1-3)]Gal(b1-4)GlcNAc(b1-2)Man
# How it was run: as §1
# [16] = molecular target: Fuc(a1-3)[Gal(b1-4)]GlcNAc(b1-3)Gal(b1-3)[Fuc(a1-4)]GlcNAc
# How it was run: as §1
# [17] = molecular target: Gal(a1-3)Gal(b1-4)GlcNAc
# How it was run: as §1
# [18] = molecular target: Gal(a1-3)Gal(b1-4)GlcNAc(b1-2)Man
# How it was run: as §1
# [19] = molecular target: Gal(a1-4)Gal(b1-4)GlcNAc
# How it was run: as §1
# [20] = molecular target: Gal(a1-4)Gal(b1-4)GlcNAc(b1-2)Man(a1-3)[Gal(a1-4)Gal(b1-4)GlcNAc(b1-2)Man(a1-6)]Man(b1-4)GlcNAc(b1-4)GlcNAc
# How it was run: as §1
# [21] = molecular target: Gal(b1-3)GlcNAc(b1-2)Man(a1-3)[GlcNAc(b1-4)][Gal(b1-3)GlcNAc(b1-2)Man(a1-6)]Man(b1-4)GlcNAc(b1-4)GlcNAc
# How it was run: as §1
# [22] = molecular target: Gal(b1-3)GlcNAc(b1-2)[Gal(b1-3)GlcNAc(b1-6)]Man(a1-6)[Gal(b1-3)GlcNAc(b1-2)Man(a1-3)]Man(b1-4)GlcNAc(b1-4)GlcNAc
# How it was run: as §1
# [23] = molecular target: Gal(b1-3)GlcNAc(b1-3)GalNAc
# How it was run: as §1
# [24] = molecular target: Gal(b1-3)[Fuc(a1-4)]GlcNAc(b1-2)Man(a1-3)[Gal(b1-3)[Fuc(a1-4)]GlcNAc(b1-2)Man(a1-6)]Man(b1-4)GlcNAc(b1-4)[Fuc(a1-6)]GlcNAc
# How it was run: as §1
# [25] = molecular target: Gal(b1-4)GlcNAc(b1-2)Man(a1-3)[GlcNAc(b1-2)Man(a1-6)]Man(b1-4)GlcNAc(b1-4)GlcNAc
# How it was run: as §1
# [26] = molecular target: Gal(b1-4)GlcNAc(b1-2)[Gal(b1-4)GlcNAc(b1-6)]Man(a1-6)[Gal(b1-4)GlcNAc(b1-2)Man(a1-3)]Man(b1-4)GlcNAc(b1-4)[Fuc(a1-6)]GlcNAc
# How it was run: as §1
# [27] = molecular target: Gal(b1-4)GlcNAc(b1-2)[Gal(b1-4)GlcNAc(b1-6)]Man(a1-6)[GlcNAc(b1-4)][Gal(b1-4)GlcNAc(b1-2)[Gal(b1-4)GlcNAc(b1-4)]Man(a1-3)]Man(b1-4)GlcNAc(b1-4)[Fuc(a1-6)]GlcNAc
# How it was run: as §1
# [28] = molecular target: Gal(b1-4)GlcNAc(b1-3)Gal(b1-4)GlcNAc(b1-3)Gal(b1-4)GlcNAc(b1-3)Gal(b1-4)GlcNAc(b1-2)Man(a1-3)[Gal(b1-4)GlcNAc(b1-3)Gal(b1-4)GlcNAc(b1-3)Gal(b1-4)GlcNAc(b1-3)Gal(b1-4)GlcNAc(b1-2)Man(a1-6)]Man(b1-4)GlcNAc(b1-4)[Fuc(a1-6)]GlcNAc
# How it was run: as §1
# [29] = molecular target: Gal3S(b1-4)[Fuc(a1-3)]Glc6S
# How it was run: as §1
# [30] = molecular target: GalNAc(b1-3)GlcNAc
# How it was run: as §1
# [31] = molecular target: GalNAc(b1-4)Gal(b1-4)Glc
# How it was run: as §1
# [32] = molecular target: GlcNAc(a1-4)Gal(b1-4)GlcNAc(b1-3)Gal(b1-4)GlcNAc(b1-3)Gal(b1-4)GlcNAc
# How it was run: as §1
# [33] = molecular target: GlcNAc(b1-3)Gal(b1-4)GlcNAc(b1-3)Gal(b1-4)GlcNAc(b1-3)Gal(b1-4)GlcNAc(b1-2)Man(a1-3)[GlcNAc(b1-3)Gal(b1-4)GlcNAc(b1-3)Gal(b1-4)GlcNAc(b1-3)Gal(b1-4)GlcNAc(b1-2)Man(a1-6)]Man(b1-4)GlcNAc(b1-4)[Fuc(a1-6)]GlcNAc
# How it was run: as §1
# [34] = molecular target: GlcNAc(b1-3)Gal(b1-4)GlcNAc(b1-3)Gal(b1-4)GlcNAc(b1-3)Gal(b1-4)GlcNAc(b1-3)Gal(b1-4)GlcNAc(b1-2)Man(a1-3)[GlcNAc(b1-3)Gal(b1-4)GlcNAc(b1-3)Gal(b1-4)GlcNAc(b1-3)Gal(b1-4)GlcNAc(b1-3)Gal(b1-4)GlcNAc(b1-2)Man(a1-6)]Man(b1-4)GlcNAc(b1-4)GlcNAc
# How it was run: as §1
# [35] = molecular target: GlcNAc(b1-3)Man
# How it was run: as §1
# [36] = molecular target: GlcNAc(b1-4)GlcNAc(b1-4)GlcNAc(b1-4)GlcNAc(b1-4)GlcNAc
# How it was run: as §1
# [37] = molecular target: Kdn(a2-3)Gal(b1-3)GalNAc
# How it was run: as §1
# [38] = molecular target: Man(a1-3)[Man(a1-6)]Man(a1-6)[Man(a1-3)]Man
# How it was run: as §1
# [39] = molecular target: Neu5Ac(a2-3)Gal(b1-3)GlcNAc(b1-2)Man(a1-3)[Neu5Ac(a2-3)Gal(b1-3)GlcNAc(b1-2)Man(a1-6)]Man(b1-4)GlcNAc(b1-4)GlcNAc
# How it was run: as §1
# [40] = molecular target: Neu5Ac(a2-3)Gal(b1-4)GlcNAc(b1-3)Gal(b1-4)GlcNAc(b1-3)GalNAc
# How it was run: as §1
# [41] = molecular target: Neu5Ac(a2-3)Gal(b1-4)[Fuc(a1-3)]GlcNAc(b1-2)Man
# How it was run: as §1
# [42] = molecular target: Neu5Ac(a2-3)Gal(b1-4)[Fuc(a1-3)]GlcNAc(b1-3)GalNAc
# How it was run: as §1
# [43] = molecular target: Neu5Ac(a2-3)Gal6S(b1-4)GlcNAc
# How it was run: as §1
# [44] = molecular target: Neu5Ac(a2-6)Gal(b1-4)GlcNAc(b1-2)Man(a1-3)[Man(a1-6)]Man(b1-4)GlcNAc(b1-4)GlcNAc
# How it was run: as §1
# [45] = molecular target: Neu5Ac(a2-6)Gal(b1-4)GlcNAc(b1-3)Gal(b1-4)GlcNAc(b1-3)Gal(b1-4)GlcNAc
# How it was run: as §1
# [46] = molecular target: Neu5Ac(a2-6)Gal(b1-4)GlcNAc(b1-3)Gal(b1-4)[Fuc(a1-3)]GlcNAc(b1-3)Gal(b1-4)[Fuc(a1-3)]GlcNAc
# How it was run: as §1
# [47] = molecular target: Neu5Ac(a2-6)Gal(b1-4)GlcNAc(b1-6)[Gal(b1-3)]GalNAc
# How it was run: as §1
# [48] = molecular target: Neu5Ac(a2-8)Neu5Ac(a2-8)Neu5Ac(a2-3)[Gal(b1-3)GalNAc(b1-4)]Gal(b1-4)Glc
# How it was run: as §1
# [49] = molecular target: Neu5Gc(a2-3)Gal(b1-4)GlcNAc(b1-3)Gal(b1-4)GlcNAc(b1-2)Man(a1-3)[Neu5Gc(a2-3)Gal(b1-4)GlcNAc(b1-3)Gal(b1-4)GlcNAc(b1-2)Man(a1-6)]Man(b1-4)GlcNAc(b1-4)GlcNAc
# How it was run: as §1
# [50] = molecular target: Neu5Gc(b2-6)Gal(b1-4)GlcNAc
# How it was run: as §1
binder,measurement,setting,value
B1,glycan array binding signal (z-score),[1],-0.32
same,glycan array binding signal (z-score),[2],-0.332
same,glycan array binding signal (z-score),[3],-0.324
same,glycan array binding signal (z-score),[4],-0.303
B2,glycan array binding signal (z-score),[5],-0.717
same,glycan array binding signal (z-score),[6],-0.952
same,glycan array binding signal (z-score),[7],2.48
same,glycan array binding signal (z-score),[8],0.406
same,glycan array binding signal (z-score),[9],-0.221
same,glycan array binding signal (z-score),[10],0.048
same,glycan array binding signal (z-score),[11],1.38
same,glycan array binding signal (z-score),[12],2.8
same,glycan array binding signal (z-score),[13],-1.18
same,glycan array binding signal (z-score),[14],-0.162
same,glycan array binding signal (z-score),[15],1.79
same,glycan array binding signal (z-score),[16],-0.513
same,glycan array binding signal (z-score),[17],-0.81
same,glycan array binding signal (z-score),[18],-2.66
same,glycan array binding signal (z-score),[19],-0.239
same,glycan array binding signal (z-score),[20],1.73
same,glycan array binding signal (z-score),[21],0.655
same,glycan array binding signal (z-score),[22],0.399
same,glycan array binding signal (z-score),[23],-0.059
same,glycan array binding signal (z-score),[24],2.94
same,glycan array binding signal (z-score),[25],-1.49
same,glycan array binding signal (z-score),[26],-0.135
same,glycan array binding signal (z-score),[27],-0.329
same,glycan array binding signal (z-score),[28],2.27
same,glycan array binding signal (z-score),[29],2.97
same,glycan array binding signal (z-score),[30],-0.126
same,glycan array binding signal (z-score),[31],3.27
same,glycan array binding signal (z-score),[32],2.52
same,glycan array binding signal (z-score),[33],1.85
same,glycan array binding signal (z-score),[34],-0.332
same,glycan array binding signal (z-score),[35],0.187
same,glycan array binding signal (z-score),[36],1.75
same,glycan array binding signal (z-score),[37],-0.442
same,glycan array binding signal (z-score),[38],2.92
same,glycan array binding signal (z-score),[39],2.55
same,glycan array binding signal (z-score),[40],-0.036
same,glycan array binding signal (z-score),[41],-1.17
same,glycan array binding signal (z-score),[42],2.09
same,glycan array binding signal (z-score),[43],-0.167
same,glycan array binding signal (z-score),[44],2.56
same,glycan array binding signal (z-score),[45],-0.19
same,glycan array binding signal (z-score),[46],-0.473
same,glycan array binding signal (z-score),[47],-1.23
same,glycan array binding signal (z-score),[48],2.49
same,glycan array binding signal (z-score),[49],1.29
same,glycan array binding signal (z-score),[50],-0.009
